Test [1] in a line: growth inhibition of DIPG glioma cells, dose response, cell-based, SU-DIPG-XVII, MIPE5.0, CellTiter-Glo, qHTS (AID 1347060; cut-off not given, nearly all actives have AC50 up to about 26 µM;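 on AC50: cells exposed to compound for 48 hours before viability readout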). The note with it: SU-DIPG-XVII viability, CellTiter-Glo ATP luminescence. (In ATP-based viability assays light output follows the ATP content of the culture.)
A short description of test [2]: growth inhibition of DIPG glioma cells, dose response, cell-based, SU-DIPG-XIII, MIPE4.0, CellTiter-Glo, qHTS (AID 1347061; cut-off not given, nearly all actives have AC50 up to about 37 µM;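 further: cells exposed to compound for 48 hours before readout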). The note with it: SU-DIPG-XIII viability, CellTiter-Glo ATP luminescence.
Test [3] is described as follows: growth inhibition of DIPG glioma cells, dose response, cell-based, SU-DIPG-XIII, MIPE5.0, CellTiter-Glo, qHTS (AID 1347064; cut-off not given, nearly all actives have AC50 up to about 23 µM;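 on AC50: cells exposed to compound for 48 hours before the viability read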). Conditions: SU-DIPG-XIII viability, CellTiter-Glo ATP luminescence.
Test [4] is described as follows: viability loss in pontine glioma line – cell-based, SU-DIPG-XXV, MIPE5.0, CellTiter-Glo, qHTS, dose response (AID 1347065; cut-off not given, nearly all actives have AC50 up to about 26 µM;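 further: cells exposed to compound for 48 hours before ATP readout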). Conditions: CellTiter-Glo ATP luminescence.
Test [5] can be described thus: SU-DIPG-VI glioma cell viability, MIPE4.0 library, CellTiter-Glo luminescence, qHTS (AID 1347066; cut-off not given, nearly all actives have AC50 up to about 30 µM;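 further: cells exposed to compound for 48 hours before readout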). The note with it: CellTiter-Glo ATP luminescence.
Test [6] can be described thus: modifiers of HSF1 nuclear foci, imaging, Selleck Cancer Library (AID 1347162; in the data active means plate-normalised HSF1 focus index below about 0.46). The note with it: human cells, at 10 µM; SSMD: measured here: HSF1 foci SSMD mean; cell count: measured here: cell number; plate-normalised HSF1 focus index: stronger effect = lower value.
Test [7] is described as follows: ovarian cancer cell viability with rucaparib, profiling panel, oncology-focused library, rucaparib conditional (AID 1508598). The note with it: patient-derived ovarian cancer cells, CellTiter-Glo viability, 144 h, stronger effect = lower value.
Test [8] in a line: JHH-DIPG-1 glioma cell viability, MIPE5.0 library, CellTiter-Glo luminescence, qHTS (AID 1347067; cut-off not given, nearly all actives have AC50 up to about 26 µM;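 further: cells exposed to compound for 48 hours before readout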). Conditions: JHH-DIPG-1 glioma viability, CellTiter-Glo ATP luminescence.
Test [9] is described as follows: SU-DIPG-XXV glioma cell viability, MIPE5.0 library, qHTS (AID 1347068; cut-off not given, nearly all actives have IC50 up to about 30 µM). Background: qHTS replaces the single test concentration by a dilution series.
The nature of test [10]: sensitizers of A549 cells to miR-34 induction, primary screen, imaging, A549 dox-inducible miR-34, nuclei and caspase counts (AID 1347080;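 active means compounds whose cell count with miR-34 switched on is under 0.7 times the count with it off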). The note with it: A549 miR-34 inducible, Hoechst nuclei count, 48 h.
Test [11] can be described thus: survival rescue of mitochondrial mutant cells in low glucose, primary screen, MELAS cybrids, Rieske KO mouse fibroblasts, CellTiter-Glo (AID 1508586;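 active means mean z-score across replicates of 1.96 or higher in either the MELAS or the Rieske mutant cell line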;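 further: z relative to plate mean and SD of compound and empty wells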).
Test [12] can be described thus: growth inhibition of DIPG glioma cells, dose response, cell-based, SU-DIPG-IV, MIPE4.0, CellTiter-Glo, qHTS (AID 1347063; cut-off not given, nearly all actives have AC50 up to about 30 µM;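 further: compound exposure lasted 48 hours before the viability readout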). The note with it: SU-DIPG-IV viability, CellTiter-Glo ATP luminescence.
The mark [13] stands for this setting: stronger effect = lower value, cell number ratio, induced over uninduced.
The mark [14] stands for this setting: measured here: relative caspase fold change +Dox/-Dox.
Where [15] appears, read: measured here: total cells with miR-34 induction, stronger effect = lower value.
The mark [16] stands for this setting: measured here: total cells without miR-34 induction.
Setting [17] is: MELAS cybrid survival, CellTiter-Glo 48 h, stronger effect = higher value.
Setting [18] is: Rieske KO mouse fibroblast survival, CellTiter-Glo 72 h.

The source of these data is PubChem BioAssay.

Results filed as inconclusive are left out. Activity calls are given as the source filed them.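 How the source made its calls, unless noted: active means normalized viability below 100% at a tested concentration; inactive means the rest.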

In general, AC50 refers to the midpoint of the concentration-response curve, whichever way the signal moves. As a reminder, the viability is a read-out of living cells in per cent, often relative to untreated cells.

As to `CO[C@@H](C(=O)N1Cc2[nH]nc(NC(=O)c3ccc(N4CCN(C)CC4)cc3)c2C1)c1ccccc1`, the AC50 in [1] was 0.525 µM (active); in [2], 1.87 µM (active); in test [3] it was 1.05 µM (active); in test [4] it was 0.372 µM (active). For the same molecule, in test [5], the molecule was called inactive. In test [6], this molecule displayed an SSMD of 1.91. This molecule gave a cell count in test [6] of 6850. In addition, the plate-normalised HSF1 focus index in test [6] is 1.1 (inactive). Besides, the viability in test [7] (at 0.000305 µM, OCI-C5x cells, with rucaparib 10 µM, 100% = cells with rucaparib alone) was 122% (inactive); in [7] (at 0.000305 µM, OCI-C5x cells, without rucaparib) it was 95% (active); in [7] (at 0.000305 µM, OCI-P5x cells, with rucaparib 20 µM, 100% = cells with rucaparib alone) it was 88.8% (active); in test [7] (at 0.000305 µM, OCI-P5x cells, without rucaparib) it was 84.6% (active); in test [7] (at 0.00122 µM, OCI-C5x cells, with rucaparib 10 µM, 100% = cells with rucaparib alone) it was 113% (inactive); in [7] (at 0.00122 µM, OCI-C5x cells, without rucaparib) it was 106% (inactive). In addition, the viability in [7] (at 0.00122 µM, OCI-P5x cells, with rucaparib 20 µM, 100% = cells with rucaparib alone) is 89.5% (active); in test [7] (at 0.00122 µM, OCI-P5x cells, without rucaparib), 84.3% (active); in [7] (at 0.00488 µM, OCI-C5x cells, with rucaparib 10 µM, 100% = cells with rucaparib alone), 96% (active); in test [7] (at 0.00488 µM, OCI-C5x cells, without rucaparib), 104% (inactive); in [7] (at 0.00488 µM, OCI-P5x cells, with rucaparib 20 µM, 100% = cells with rucaparib alone), 91.4% (active); in [7] (at 0.00488 µM, OCI-P5x cells, without rucaparib), 88.2% (active). The viability in test [7] (at 0.0195 µM, OCI-C5x cells, with rucaparib 10 µM, 100% = cells with rucaparib alone) was 96.4% (active); in [7] (at 0.0195 µM, OCI-C5x cells, without rucaparib), 81% (active); in test [7] (at 0.0195 µM, OCI-P5x cells, with rucaparib 20 µM, 100% = cells with rucaparib alone), 95.5% (active); in test [7] (at 0.0195 µM, OCI-P5x cells, without rucaparib), 93.2% (active); in test [7] (at 0.0781 µM, OCI-C5x cells, with rucaparib 10 µM, 100% = cells with rucaparib alone), 57.5% (active); in test [7] (at 0.0781 µM, OCI-C5x cells, without rucaparib), 79.9% (active). In addition, the viability in test [7] (at 0.0781 µM, OCI-P5x cells, with rucaparib 20 µM, 100% = cells with rucaparib alone) was 91.5% (active); in test [7] (at 0.0781 µM, OCI-P5x cells, without rucaparib), 73.7% (active); in test [7] (at 0.313 µM, OCI-C5x cells, with rucaparib 10 µM, 100% = cells with rucaparib alone), 66.2% (active); in [7] (at 0.313 µM, OCI-C5x cells, without rucaparib) it was 89.6% (active); in test [7] (at 0.313 µM, OCI-P5x cells, with rucaparib 20 µM, 100% = cells with rucaparib alone), 75.2% (active); in [7] (at 0.313 µM, OCI-P5x cells, without rucaparib) it was 64.1% (active). In addition, the viability in test [7] (at 1.25 µM, OCI-C5x cells, with rucaparib 10 µM, 100% = cells with rucaparib alone) was 84.8% (active); in test [7] (at 1.25 µM, OCI-C5x cells, without rucaparib), 112% (inactive); in test [7] (at 1.25 µM, OCI-P5x cells, with rucaparib 20 µM, 100% = cells with rucaparib alone), 72.6% (active); in test [7] (at 1.25 µM, OCI-P5x cells, without rucaparib), 60% (active); in test [7] (at 5 µM, OCI-C5x cells, with rucaparib 10 µM, 100% = cells with rucaparib alone), 71.1% (active); in test [7] (at 5 µM, OCI-C5x cells, without rucaparib) it was 88.4% (active). For the same molecule, the viability was 19.1% (active) in [7] (at 5 µM, OCI-P5x cells, with rucaparib 20 µM, 100% = cells with rucaparib alone) and 17% (active) in test [7] (at 5 µM, OCI-P5x cells, without rucaparib).
Take `CN[C@@H](C)C(=O)N[C@H]1CCCC[C@H]2CC[C@@H](C(=O)N[C@@H](c3ccccc3)c3cn(CCCCc4ccc(CCCCn5cc([C@@H](NC(=O)[C@@H]6CC[C@@H]7CCCC[C@H](NC(=O)[C@H](C)NC)C(=O)N76)c6ccccc6)nn5)cc4)nn3)N2C1=O`: the molecule was classed as inactive in test [1], in test [2], in test [3], in [5] and in test [8].
With `Cc1nc(C(=O)NCC(=O)O)c(O)c2ccc(Oc3ccccc3)cc12`, the call in [1], in [2], in test [3], in test [4], in [5] and in [8] was inactive. Moreover, in [9], the molecule was called inactive. Further, the figures for the fold change in [10] (setting [13]) and in test [10] (setting [14]) were 0.947 (inactive) and 0.804, respectively. Besides, the cell count in [10] (setting [15]) is 6810; in [10] (setting [16]), 7190. The figures for the z-score in test [11] (setting [17]) and in test [11] (setting [18]) were -0.0779 (inactive) and 0.278, respectively.
With `CC1=C(C(=O)Nc2cc3cn[nH]c3cc2F)C(c2ccc(C(F)(F)F)cc2)CC(=O)N1` (stereo not given), the molecule was called inactive in test [1], in test [2], in [12], in [3], in test [8] and in [9]. In addition, the fold change is 1.03 (inactive) in test [10] (setting [13]) and 0.78 in [10] (setting [14]). Further, the results for the cell count in test [10] (setting [15]) and in test [10] (setting [16]) were 5210 and 5040, respectively. The values for the z-score in test [11] (setting [17]) and in test [11] (setting [18]) were -0.364 (inactive) and 0.0194, respectively.
